About 83,000 compounds went through this panel and 20% of them were active in at least one assay; those are over-represented in the sample as a whole.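 Each cell line was grown in a 96-well plate and treated with one concentration of compound for 48 hours. Values below 10 were considered active.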 Activity calls are given as the source filed them.
Each compound was assayed on HCT-15 colon (assay: NCI-60 one-dose screen, 48 h (100 = growth as untreated, 0 = no growth, -100 = all killed)). Conditions: 10 µM unless noted.
Protocol: Growth inhibition of the HCT-15 human tumor cell line is measured as a screen for anti-cancer activity. Cells are grown in 96 well plates and exposed to the test compound for 48 hours. Compounds are tested at a single concentration, which is 10^-5 M for most compounds. The reported endpoint is percent growth (GI% or GIPRCNT), where numbers from 0 - 100% represent growth inhibition, and numbers from -100% - 0 represent cell death. For example, a value of 40 represents 60% growth inhibition. A value of 0 means no net growth occurred over the course of the experiment. A value of -40 indicates 40% of cells at the beginning of the experiment died by the end of the experiment. A value of -100 means all cells are dead at the end of the experiment.
NCI-60 Human Tumor Cell Lines Screen was performed using the standard one-dose NCI protocol, which is described in more detail at https://dtp.cancer.gov/discovery_development/nci-60/default.htm.
Compounds with GIPRCNT values below 10 were considered active. Activity score was based on GIPRCNT using the following formula: […]
Score is 0 for GIPRCNT values of 100 or above, 50 for GIPRCNT values of 0, and 100 for GIPRCNT values of -100.

Compound	growth
CCN1CCN(c2cc(C)nc(NCc3cc(Nc4ccnc5cc(Cl)ccc45)ccc3F)n2)CC1	15.9% (inactive)
COc1cc(/C=C/C(=O)c2ccc(Nc3nc(Nc4ccc(F)cc4)nc(Nc4ccc(Cl)cc4)n3)cc2)cc(OC)c1OC	55% (inactive)
CCOC(=O)c1csc(NC(=O)COc2cccc(/C=C3\Oc4cc(OC)ccc4C3=O)c2)n1	79.2% (inactive)
Cc1ccc(Nc2ccc(Nc3ccc(C)cc3)c3c2C(=O)c2cccc(O)c2C3=O)cc1	100% (inactive)
COc1cc2ncn3c(=O)c4c5c(sc4nc3c2cc1OC)CCCC5	99.9% (inactive)
O=C(/C=C/c1c(Cl)nc2sccn12)c1nccs1	99.3% (inactive)
NS(=O)(=O)c1cnccc1Sc1ccncc1S(N)(=O)=O	102% (inactive)
COc1ccc(C2C(c3nn[nH]n3)=C(N)Oc3c2ccc2ccccc32)cc1 (stereo not given)	35% (inactive)
Cn1cc(-c2csc(-c3ccccc3)n2)c2cccnc21	-40.3% [100 µM] (active)
O=Cc1c[nH]c2ccc(-c3csc4ccccc34)cc12	29% (inactive)
Cn1cc2c(c1)-c1nc(Nc3ccccc3)ncc1CC2	45.9% (inactive)
COc1ccc(/C=N/C2=C(C#N)C(c3ccc(OC)cc3)c3ccc4ccccc4c3O2)cc1 (stereo not given)	44.3% (inactive)
CC/C=C\CCC/C=C1/C(=O)C=C[C@@H]1C/C=C\CCCC(=O)O	53.7% (inactive)
COc1ccc2[nH]c(O)c(/C=c3/cc4c(c(-c5cc(OC)c(OC)c(OC)c5)n3)=Nc3ccccc3-4)c2c1	46.8% (inactive)
Cc1ccc(S(=O)(=O)Oc2cc(OS(=O)(=O)c3ccc(C)cc3)cc(OS(=O)(=O)c3ccc(C)cc3)c2)cc1	98.1% (inactive)
O=C(/C=C/c1cccc(O)c1)c1cccc(-n2cc(-c3ccc4ccccc4c3)[nH]c2=O)c1	2.35% (active)
COc1cc(C2CC(=O)Nc3c2c(C)nn3-c2nc3ccccc3[nH]2)cc2c1OCC(=O)N2 (stereo not given)	95.3% (inactive)
COC(=O)[C@]12CC[C@@H](C)[C@H](C)[C@@H]1C1=CC[C@@H]3[C@@]4(C)C(C=O)=C[C@@](C)(COC(C)=O)[C@@H]4C(=O)C[C@@]3(C)[C@]1(C)CC2	21.5% (inactive)
COc1ccc(C(=O)COc2ccc(/C=C3\Oc4ccccc4C3=O)cc2)cc1	96.8% (inactive)
Oc1ccc(CN2CCC(N3CCOCC3)CC2)c2cccnc12	17.7% (inactive)

Compound	growth
CCc1ccccc1-n1c(-c2ccc(Cl)cc2)cc(-c2ccc(Cl)cc2)c(C#N)c1=O	84.3% (inactive)
NC1=NCc2nc3ccccc3c(=O)n2C1	99.2% (inactive)
c1ccc(-c2nc([P+](c3ccccc3)(c3ccccc3)c3ccccc3)c(N3CCOCC3)o2)cc1	79.3% (inactive)
COc1cccc(-c2nc3sccn3c2-c2ccnc(NCCNS(=O)(=O)c3cccc(F)c3)c2)c1	25.1% (inactive)
COc1cccc(C(=O)NCCCNc2cc(-c3cn(-c4ccccc4)nc3-c3cccc(OC)c3)ccn2)c1	35.5% (inactive)
O=[N+]([O-])c1ccc(Sc2cccc[n+]2[O-])c2nonc12	73.1% (inactive)
COc1ccc(-c2ccc3c(c2)sc2nc(-c4ccc(F)cc4)cn23)cc1	74.9% (inactive)
Cc1ccc(CCC(=O)Nc2ncc(Cc3cc(Cl)ccc3Cl)s2)o1	12.5% (inactive)
C#Cc1cccc(NC(=O)c2ccc(NC(=O)CCl)cc2)c1	-57% [8.25 µM] (active)
O=Cc1ccc(O)c2ncccc12	22.9% (inactive)
Cc1ccc(S(=O)(=O)n2cc(CNc3ccc(N4CCOCC4=O)cc3)c3ccccc32)cc1	74.7% (inactive)
Clc1ccc(-c2c3ccc(=[N+]4CCCCC4)cc-3oc3cc(N4CCCCC4)ccc23)cc1	-77.1% (active)
COc1ccc2[nH]c(O)c(C(=Nc3ccc(N(C)C(=O)CN4CCN(C)CC4)cc3)c3ccccc3)c2c1	24.7% (inactive)
NC(N)=NN=C(c1ccccc1)c1ccccc1	30.9% (inactive)
FC(F)(F)c1cc(Nc2ccc3cc(OCCCN4CCOCC4)ccc3n2)ccc1Cl	-0.426% (active)
CCN(CC)CCCC(C)Nc1c2ccc(Cl)cc2nc2ccc(O)cc12 (stereo not given)	42.3% (inactive)
CCN(CCNc1ccc(C)c2sc3ccccc3c(=O)c12)CC(C)(C)O	28.8% (inactive)
O=C(Nc1cccc(Cl)c1)c1cc(N=Nc2ccc([N+](=O)[O-])cc2Cl)ccc1O	72.5% (inactive)
O=C1Nc2ccc(F)cc2C12Nc1cc(Cl)ccc1S2 (stereo not given)	82.3% (inactive)
O=C(Nc1cccc(C(F)(F)F)c1)Nc1cccc(C(F)(F)F)c1	10.7% (inactive)
